# Compound activity deposited in PubChem BioAssay by National Center for Advancing Translational Sciences (NCATS).
# Sampled rows, rich in hits. Any-hit rate of the full collection: about 7.2%.
# Bst PK mod – alters activity of Bacillus stearothermophilus pyruvate kinase | 1.2% of 51,000 active | purified pyruvate kinase, luminescence ATP production; ribose 5-phosphate activator present at AC10 | AID 361 | Potency, µM; in the data active means potency below about 11 µM; inconclusive means mostly about 12 µM to 25 µM;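 the screen sought inhibitors and activators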;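 further: scaled between full activation by ribose 5 phosphate and full inhibition by luteolin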
# HEK293 cAMP ctrl – parental HEK293 cAMP activation (counter-screen) | parental HEK293 CNG cAMP sensor, membrane potential fluorescence | Potency, µM (series often up to 57.1 µM), for inactives: top-dose activation, most hits filed as activators | 2.5% of 73,000 active | AID 938; further: % of control where 0% means no effect; nearly all actives have a fitted effect of over 55% in size
#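 Parental HEK 293 cells stably expressing a modified CNG channel (no TSHR) report cAMP rise as membrane depolarization. Membrane potential dye with 100 uM RO 20-1724 was loaded for 60 min at room temperature, then compound added for 30 min; fluorescence read at 590 nm.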
# Luciferase inh – blocks Photinus pyralis firefly luciferase activity; P08659; purified firefly luciferase, luminescence, 8 min; Potency, µM (top dose mostly 57.1 µM), without a hit: at the top dose activity change, negative = inhibition, most hits filed as inhibitors; 2.2% of 72,000 active; AID 411; further: on the % scale 0 is the no-effect control and ±100 the full control effect; nearly all actives have a fitted effect of over 40% in size
# Target sequence (P08659 whole entry, looked up): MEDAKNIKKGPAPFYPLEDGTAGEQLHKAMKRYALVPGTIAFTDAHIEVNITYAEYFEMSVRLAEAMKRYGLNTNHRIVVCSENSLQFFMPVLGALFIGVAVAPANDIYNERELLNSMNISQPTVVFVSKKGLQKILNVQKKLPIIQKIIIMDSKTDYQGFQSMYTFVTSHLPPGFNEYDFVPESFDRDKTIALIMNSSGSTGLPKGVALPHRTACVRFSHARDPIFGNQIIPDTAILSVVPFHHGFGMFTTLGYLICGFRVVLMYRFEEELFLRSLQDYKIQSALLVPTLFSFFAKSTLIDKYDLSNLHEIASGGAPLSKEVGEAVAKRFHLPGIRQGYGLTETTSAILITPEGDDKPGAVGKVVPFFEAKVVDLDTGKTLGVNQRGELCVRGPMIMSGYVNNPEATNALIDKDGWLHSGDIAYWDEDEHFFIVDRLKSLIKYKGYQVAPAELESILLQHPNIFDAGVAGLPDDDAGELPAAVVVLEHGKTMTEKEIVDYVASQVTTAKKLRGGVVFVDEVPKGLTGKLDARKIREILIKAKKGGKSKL
#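 Luminescence read-out after 8 min at room temperature; enzyme reaction used luciferin plus 10 uM ATP (linear range) in imidazole buffer pH 7.2 with KCl, MgCl2, Tween 20 and BSA. Each sample was run as a titration.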
# ERK AVP inh – blocks ERK signaling stimulated by vasopressin; 0.99% of 72,000 active; HEK293-V1b, vasopressin-stimulated pERK AlphaScreen; Potency, µM (series often up to 57.5 µM), inactives show top-dose activity, negative = inhibition, most hits filed as inhibitors; further: on the % scale 0 is the no-effect control and ±100 the full control effect; nearly all actives have a fitted effect of over 55% in size
#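 HEK293 cells stably expressing V1b receptor, preincubated 30 min at 37 °C with compound, then stimulated 5 min with 25 nM vasopressin. Phospho-ERK by AlphaScreen SureFire after 5 h RT; normalized to DMSO and vasopressin; AC50 by Hill fit.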
# TSHR agonist – agonists of human thyroid stimulating hormone receptor. HEK293-CNG-TSHR cells (CNG channel as cAMP sensor), membrane potential dye, cAMP. Potency, µM (highest dose often 57.1 µM), inactives show at the highest dose activation, usual class: activators. 0.48% of 73,000 active. AID 926; active means well fitted activation curve with a large enough effect in the main read-out, with a control signal flat, not every such curve was filed as active; inconclusive means small, poorly fitted or top-dose-only effect, or a change in a side signal; inactive means no such curve, though single readings can be large or run the other way; % of control where 0% means no effect;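 further: the control signal comes from parental cells without the receptor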
#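 cAMP rise detected as CNG-channel membrane depolarization by fluorescent dye (emission 590 nm), 30 min after compound, following 60 min dye loading containing 100 uM RO 20-1724 at room temperature. Cells: TSHR/CNG HEK 293, with parental CNG HEK 293 as control.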
# Tau filament bind – tau filament binding; Potency, µM (doses to about 57.1 µM), for the others: at the highest dose activity change, negative = inhibition; recombinant tau filaments, thioflavin S fluorescence, 15 h; filaments grown with octadecylsulfate alongside compound; 2% of 71,000 active; P10636;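 further: on the % scale 0 is the no-effect control and ±100 the full control effect; actives lower thioflavin S fluorescence by blocking filaments or displacing dye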
#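 Assay mix: 1 uM His-tagged tau, 30 uM sodium octadecylsulfate, thioflavine S dye in HEPES/NaCl/DTT buffer. Compound is added prior to the inducer. Fluorescence after 15 h at 37 C.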
# The depositor's hits bear a star; i = inactive; ? = inconclusive; / = no result shown; [ ] = remark or other dose. Unless noted, the call rests on the fitted dose curve; in most records, active means well fitted curve in the direction sought with a large enough effect; inconclusive means small, poorly fitted or top-dose-only effect, or another doubt; inactive means no such curve, though single readings can be large; an effect the other way counts as inactive or inconclusive. Potency means the concentration at half of the fitted maximal effect.
SMILES,Bst PK mod,HEK293 cAMP ctrl,Luciferase inh,ERK AVP inh,TSHR agonist,Tau filament bind
Oc1ccccc1-c1cc(-c2ccc3c(c2)OCCO3)n[nH]1,1.9*,0%,3.2µM*,-7%,0%,-19%
CC(c1ccco1)N(C(=O)CSc1ccc(Br)cc1)c1ccccn1 (stereo not given),>57,25µM*,0%,19%,?,8%
O=c1cnc2cnc(N3CCNCC3)nc2n1CCc1ccccc1,/,-6%,-1%[11.4 µM],5%,-9%,-15%
N#Cc1cc2sc3nnc(-c4ccncc4)n3c2cc1C#N,/,5%,1%,0%,-3%,7.9µM*
O=C(C1CC1)N1CCc2cc(S(=O)(=O)NCC3COc4ccccc4O3)ccc21 (stereo not given),>57,?,2%,-8%,?,5%
CC1=C(/C=C/C(C)=C/C=C/C(C)=C/C=C/C=C(C)/C=C/C=C(C)/C=C/C(=O)[C@]2(C)CC(O)CC2(C)C)C(C)(C)CC(O)C1 (stereo not given in full),/,/,/,-2%,/,/
N#Cc1cccc(NC(=O)N2CC3(CCN(C(=O)c4cccc(F)c4)CC3)C2)c1,/,-6%,1%[11.4 µM],0%,-1%,9%
COC(=O)CC1C2(C)CC34OC5(C)O[C@@]6(C7/C(=C(/OC)C(C)C)C(=O)OC(c8ccoc8)[C@@]7(C)C(OC(=O)C(C)C)C(OC)[C@]6(O5)[C@@]13C)C(OC)[C@]4(OC)C2OC(C)=O (stereo not given in full),/,/,/,22%,/,/
O=C(OCC(=O)N1CCN(C(=O)c2ccco2)CC1)c1ccccc1OCc1ccc(Cl)cc1,/,25µM*,-10%,?,?,22%
CC(C)(C)n1ncc2c(=O)n(CC(=O)NCc3ccccc3Cl)cnc21,/,9%,25µM*,?,/,5%
Cc1noc(C)c1C(=O)N1CCC2(CCN(Cc3cc(C(F)(F)F)cc(C(F)(F)F)c3)CC2)CC1,/,15%,-2%[11.4 µM],12%,15%,-9%
O=c1c(-c2cccc(Cl)c2)nc2cncnc2n1C1CC1,/,2%,2%[11.4 µM],-25%,-6%,-2%
O=C(c1cc(C(F)(F)F)cc(C(F)(F)F)c1)N1CCC2(CCCN(Cc3nccs3)C2)CC1,/,-6%,0%[11.4 µM],-12%,6%,4%
Cn1c(=O)c(C(=O)c2ccccc2)nc2ccccc21,>57,6%,1%,-23%,7%,-14%
CC(C)CCNC(=O)C(c1ccco1)N(Cc1cccs1)C(=O)Cn1nnc2ccccc21 (stereo not given),>57,6.3µM*,-1%,-14%,?,-7%
O=C(NCC(c1ccc(F)cc1)N1CCOCC1)c1ccc(Br)o1 (stereo not given),>57,25µM*,-1%,2%,?,1%
COc1ccc(NC(=O)N2CCC3(CC2)CCN(C(=O)c2cccn2C)CC3)cc1,/,9%,0%[11.4 µM],-14%,3%,3%
Cc1cc(C(=O)Nc2nc3c(s2)CCCC3)no1,i,-2%,25µM*,-2%,-12%,6%
COc1ccc(C(=O)N2CCC3(CCCN(C(=O)Nc4cccc(C#N)c4)C3)CC2)cc1,/,11%,-3%[11.4 µM],-19%,25µM*,10%
O=S(=O)(c1ccccc1)N1CCC2(CCCN(c3cccc(-c4ccccc4)c3)C2)CC1,/,14%,1%[11.4 µM],31%,2%,-4%
Fc1cccc2sc(Nc3nnc(-c4ccccc4)o3)nc12,i,-4%,13µM*,-9%,-19%,-1%
O=C(Nc1ccc(CN2CCOCC2)cc1)c1cccs1,/,7%,25µM*,-5%,-10%,-9%
N#CCCCSc1nnc(CSc2nc3ccccc3s2)n1-c1ccccc1,?,?,-1%,25µM*,?,11%
CCc1cc(=O)oc2cc(C)c(CN3CCCC(C)C3)c(O)c12 (stereo not given),>26,/,-1%[25.5 µM],/,/,/
COc1ccc(-n2c(=O)c(C)nc3cnc(Oc4ccccc4)nc32)cc1,/,19%,1%[11.4 µM],-9%,-1%,-7%
COc1cccc(Cn2c(=O)c(-c3cc(F)cc(F)c3)nc3cnc(N4CCNCC4)nc32)c1,/,11%,1%[11.4 µM],?,1%,4µM*
CC(=O)Nc1cccc(NC(=O)c2c(-c3ccccc3Cl)noc2C)c1,/,3%,2%,-22%,21%,1%
COc1ccc(C(=O)/C=C/Nc2cc(C)on2)cc1,/,15%,3.2µM*,-4%,12%,10%
